# An excerpt weighted towards active compounds, which were near 27% of everything screened.
# CYP2C19 act – activators of human cytochrome P450 2C19. P33261. recombinant CYP2C19, luciferin-H EGE luminescence; active compounds read high; 0 = fully inhibited enzyme, 1 = untreated enzyme. activation factor at 5 µM. 96,000 tested, under 10 active. AID 1025;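 active = activation factor of at least 2 at 5 µM in the primary screen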;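 also: 0 = wells with 2.5 mM tranylcypromine and 1 = vehicle-only wells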
# Target sequence (P33261 whole entry, looked up): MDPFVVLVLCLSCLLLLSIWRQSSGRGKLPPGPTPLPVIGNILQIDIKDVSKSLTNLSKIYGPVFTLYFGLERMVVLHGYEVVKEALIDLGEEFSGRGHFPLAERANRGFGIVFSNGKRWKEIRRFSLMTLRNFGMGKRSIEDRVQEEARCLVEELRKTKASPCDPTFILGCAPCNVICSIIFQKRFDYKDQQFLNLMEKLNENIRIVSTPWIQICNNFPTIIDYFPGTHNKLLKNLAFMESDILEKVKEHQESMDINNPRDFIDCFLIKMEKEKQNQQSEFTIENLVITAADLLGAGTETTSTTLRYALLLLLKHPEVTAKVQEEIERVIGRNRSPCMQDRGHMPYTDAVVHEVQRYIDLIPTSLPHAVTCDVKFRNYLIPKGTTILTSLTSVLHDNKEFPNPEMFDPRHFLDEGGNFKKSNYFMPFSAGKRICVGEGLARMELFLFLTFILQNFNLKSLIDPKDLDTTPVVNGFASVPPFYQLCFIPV
# sEH inhibitor – soluble epoxide hydrolase (human) inhibition | P34913 | recombinant human sEH enzymatic activity assay | inhibition, % at 2 µM | 91,000 tested, 0.34% active; in the data active = inhibition above about 80%
# CYP2C19 inhib – blocks human cytochrome P450 2C19. AID 778. inhibition, % at 5 µM. P33261. 96,000 tested, 21% active. CYP2C19 Supersomes, luciferin-H EGE luminescence, 30 min;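 active = CYP2C19 inhibition above a set limit at 5 µM in the primary screen, cut at about 50% in these data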;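 also: plate controls were negative control wells for no effect and 2.5 mM tranylcypromine positive control for full effect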
# CYP2C9 inh – human CYP2C9 inhibition; AID 777; CYP2C9 Supersomes, luciferin-H conversion, luminescence; 96,000 tested, 20% active; inhibition, % at 5 µM;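 active = blocking of liver enzyme CYP2C9 beyond about 50% at 5 µM, limit read from the data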
# CYP2C9 act – increases human cytochrome P450 2C9 activity; recombinant CYP2C9, luciferin-H conversion, luminescence; active compounds read high; factor 1 = untreated enzyme, 0 = blocked; activation factor at 5 µM; 96,000 tested, 1.4% active; AID 1024;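 active = activation factor of 2 or more for CYP2C9 at a 5 µM dose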;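 also: 0 = sulfaphenazole-blocked wells and 1 = vehicle-only wells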
# sEH act – soluble epoxide hydrolase (human) activation | 91,000 tested, 0.04% active | activation, % at 2 µM | purified human sEH enzymatic activity, activator screen | P34913; in the data active = activation above about 37%
# Starred values were filed as active, the others as inactive; . = no result given.
SMILES,CYP2C19 act,sEH inhibitor,CYP2C19 inhib,CYP2C9 inh,CYP2C9 act,sEH act
Cc1cc2sc(C(=O)O)c(C)c2s1,.,-5.3,.,.,.,5.3
O=C(NCCc1ccc(Cl)cc1)C1CCN(S(=O)(=O)c2cccc3nonc23)CC1,0.7,15.3,26.0,-150.9,2.5*,-13.0
N#Cc1nc(-c2ccccc2F)oc1NC1CCCCC1,0.7,-3.0,33.2,28.1,0.7,0.3
CCOc1ccc(NC(=O)CN2CCN(CC(=O)Nc3ccc(Cl)c(C(F)(F)F)c3)CC2)cc1,0.8,8.4,23.3,31.8,0.7,-6.5
CCS(=O)(=O)N1CCCC(C(=O)N2CCc3ccccc3C2)C1 (configuration not stated),0.7,0.1,28.1,-15.5,1.2,1.6
O=C1C(NS(=O)(=O)c2cccs2)=C(N2CCN(c3cccc(Cl)c3)CC2)C(=O)c2ccccc21,0.5,-6.4,51.2*,77.6*,0.2,6.4
CCc1ccccc1NC1=NCC(=O)N1C1CCCCC1,0.4,.,55.8*,52.6*,0.5,.
COC(=O)CSc1nc(N2CCOCC2)c2c(c1C#N)CC(C)(C)N(C)C2,1,7.1,4.9,56.4*,0.4,-5.6
CCOC(=O)C1=C(C)N=c2s/c(=C/c3ccccc3)c(=O)n2C1c1ccc(OC)c(OC)c1 (configuration not stated),0.6,2.3,37.8,43.8,0.6,1.8
CC(C)Cn1c(SCC(=O)NCc2ccc(Cl)cc2)nnc1-c1cccc(S(=O)(=O)N2CCOCC2)c1,0.8,24.7,18.7,60.8*,0.4,-23.2
COc1ccccc1CNC(=O)CCn1c(=O)oc2ccccc21,0.3,2.6,71.9*,-43.3,1.4,-3.4
CC(C)Cn1cc(C(=O)NCC2CCCO2)c2c3ccccc3n(C)c2c1=O (configuration not stated),0.8,-7.3,24.3,26.2,0.7,7.9
CS(=O)(=O)N1CCC(C(=O)Nc2ccc(Br)cc2F)CC1,1,0.5,-0.7,-7.9,1.1,-0.7
O=C(NCC1CCCO1)c1ccc(S(=O)(=O)N2CCC(c3nc4ccc(Cl)cc4[nH]3)CC2)cc1 (configuration not stated),.,80.9*,.,.,.,-81.0
CC(Oc1ccc(Cl)cc1Cl)C(=O)OCn1nnc2ccccc2c1=O (configuration not stated),1,-7.6,-2.4,10.2,0.9,1.6
CC(C)(C)C(=O)NC1CCN(S(=O)(=O)c2ccc(C(F)(F)F)cc2)CC1,0.2,-1.4,76.0*,-2.7,1,-0.5
COc1ccc(-n2c(O)c(Cc3ccccc3)c(=O)n3nc(-c4ccccc4)c(=O)cc23)cc1,.,2.7,.,.,.,-0.4
CN(C)C(/C=C/Nc1ccc(F)cc1)=C(C#N)C#N,0.4,.,58.8*,32.0,0.7,.
O=C(NC1CC1)c1cc(Cl)ccc1[N+](=O)[O-],1,-12.3,0.9,-3.8,1,14.8
CC(C)NC(=O)c1ccccc1NC(=O)CS(=O)(=O)Cc1ccccc1,0.8,-9.2,17.1,80.4*,0.2,7.3
O=C1[C@@H]2[C@H](C(=O)N1Cc1ccco1)[C@H]1C=C[C@@H]2C1,0.8,5.2,21.6,18.9,0.8,-5.4
O=C(CCN1C(=O)C2C3C=CC(C3)C2C1=O)NCc1cccnc1 (configuration not stated),0,17.2,98.1*,-8.3,1.1,-17.8
CC(C)(C)c1ccc(OCC(=O)NCCN2CCCC2)cc1,1,-0.4,1.4,-18.5,1.2,2.6
Cc1cc(NC(=O)C2CC=CCC2C(=O)O)no1 (configuration not stated),1.2,-6.5,-24.5,-24.5,1.2,8.0
Cc1ccc(C)c(SCc2noc(C(=O)NCC3CCCO3)c2C(=O)O)c1 (configuration not stated),0.8,4.5,16.1,13.2,0.9,1.2
SMILES,CYP2C19 act,sEH inhibitor,CYP2C19 inhib,CYP2C9 inh,CYP2C9 act,sEH act
COc1cccc(C2CC(c3ccccc3Cl)n3nnnc3N2)c1 (configuration not stated),0,.,100.0*,89.1*,0.1,.
COc1ccc(-c2ccc(OC)cc2)cc1,.,1.0,.,.,.,-0.4
CC(C)NC(=O)CSc1nc2ccccc2c(=O)n1CCCOC(C)C,0.8,.,17.8,53.7*,0.5,.
COc1ccc(CC(C(=O)Nc2cc(C)ccc2C)/C(N)=N/O)cc1 (configuration not stated),0.6,-4.6,39.7,0.3,1,4.0
COc1ccc(NC(=O)CCN2CCN(S(=O)(=O)c3cc(Cl)ccc3OC)CC2)cc1,0,16.3,96.8*,64.8*,0.4,-16.9
Cc1ccc(-c2ccc(/C=N/N3C(=O)C4C5C=CC(C6CC56)C4C3=O)o2)c([N+](=O)[O-])c1 (configuration not stated),0.9,26.2,9.7,11.3,0.9,-26.6
COc1ccccc1NS(=O)(=O)c1ccc2c(c1)n(C)c(=O)n2C,0.3,-0.2,71.6*,2.0,1,1.0
Cc1ccc(S(=O)(=O)/C(C#N)=C/c2c(N3CCN(C)CC3)nc3ccccn3c2=O)cc1,0.8,0.0,16.9,80.7*,0.2,-0.1
O=C(Cn1c(=O)oc2cc(S(=O)(=O)N3CCCCCC3)ccc21)NC1CCCCCCC1,0.8,77.2,15.2,26.2,0.7,-77.4
N#C/C(=C\N1CCN(Cc2ccc3c(c2)OCO3)CC1)c1nc2ccccc2s1,0.1,-1.0,89.2*,48.7,0.5,5.1
CCN(c1ccc(NC(=O)CN2C(=O)NC3(CCOc4ccccc43)C2=O)cc1)C(C)C (configuration not stated),0.7,7.8,26.9,59.3*,0.4,-5.3
O=C(c1cc(-c2ccc3c(c2)OCO3)on1)N1CCN(c2ccc(F)cc2)CC1,1,.,-2.6,-2.9,1,.
CCN1CCN(C(=O)CN(C)S(=O)(=O)c2ccc(OC)c(C)c2)CC1,1,-12.8,-2.2,-62.2,1.6,12.4
O=C(Cn1nnc(-c2ccccc2Cl)n1)N/N=C/c1ccc2c(c1)OCO2,0.9,17.3,5.2,-76.4,1.8,-15.0
Cc1nc2cc(-c3ccccc3)nn2c(C)c1CCC(=O)N1CCN(c2ccccc2)CC1,0.6,-5.7,36.1,13.1,0.9,4.8
Cc1nnc(SCc2nnc(-c3ccc(Cl)cc3)o2)n1-c1ccccc1,0.4,.,60.4*,46.2,0.5,.
CC(=O)NC(CCS(C)(=O)=O)C(=O)Nc1cccc(C)c1C (configuration not stated),1,-5.4,-2.9,-10.7,1.1,5.3
CC(CN1CCOCC1)(NS(=O)(=O)c1ccccc1)c1ccccc1 (configuration not stated),0.1,7.0,92.0*,59.8*,0.4,-9.3
COc1cccc(C2C(=O)N(C3CCCCC3)CC(=O)N2Cc2ccc(F)cc2)c1 (configuration not stated),0.5,5.8,46.7,46.0,0.5,-8.5
CCc1ccc(NC(=O)N(C2CCC(C)CC2)C2CCN(C(C)=O)CC2)cc1 (configuration not stated),1,.,-1.1,7.1,0.9,.
COc1cc(S(=O)(=O)Nc2ccccn2)ccc1F,0.6,-15.7,39.4,-109.6,2.1*,15.2
O=C1CC(=Nc2ccccc2)NN1c1ccccc1,0.6,4.7,35.7,84.3*,0.2,1.0
O=C(CCn1ccc2ccccc21)NC1CCCc2ccccc21 (configuration not stated),0.1,0.6,93.1*,60.4*,0.4,-1.3

# Screening results: PubChem, several laboratories
